The results in this text go back to PubChem BioAssay AID651636 (Sanford-Burnham Center for Chemical Genomics, 2012).

Molecules are shown by their SMILES. In all, about 360,000 compounds went through this assay and about 3,000 (0.83%) were called active. Rule as the data show it: active = inhibition above about 38%; inactive = the rest. This excerpt belongs to a sample that is enriched for actives.

Chain of G-protein coupled receptor 183 (Homo sapiens) (P32249 whole entry, looked up, the tested form may be a part): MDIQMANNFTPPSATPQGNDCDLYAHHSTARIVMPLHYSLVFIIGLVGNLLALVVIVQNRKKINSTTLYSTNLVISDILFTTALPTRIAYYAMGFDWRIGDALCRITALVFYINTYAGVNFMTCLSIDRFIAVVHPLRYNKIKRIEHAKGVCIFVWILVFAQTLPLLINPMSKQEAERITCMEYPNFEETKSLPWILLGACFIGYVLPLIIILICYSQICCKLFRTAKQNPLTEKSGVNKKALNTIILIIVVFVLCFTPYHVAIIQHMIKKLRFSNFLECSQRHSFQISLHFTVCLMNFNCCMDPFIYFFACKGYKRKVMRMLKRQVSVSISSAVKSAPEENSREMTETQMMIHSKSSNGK

This assay concerns the target G-protein coupled receptor 183 (Homo sapiens) (UniProt P32249). In words: blockers of oxysterol-driven EBI2 arrestin signaling – cell-based, luminescence, 7a,25-OHC stimulation, uHTS, primary screen (AID 651636).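 Also: enzyme fragment complementation signal reports receptor beta-arrestin coupling in cells; 0% = agonist plus DMSO wells and 100% = wells without agonist.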 The settings on record: EBI2 beta-arrestin recruitment, 7a,25-OHC stimulated, at 5 µM, stronger effect = higher value.
With `Cc1ccc(-n2c(CNc3ccc(F)cc3)nnc2SCC(=O)N2CCOCC2)cc1`, the inhibition is 7.68% (inactive).
As to `CCOC(=O)C1(O)CC(C)=NN1C(=O)c1cccc(Br)c1` (stereo not drawn), the inhibition is -21.3% (inactive).
Consider `COC(=O)N/N=C/c1c[n+]([O-])c2ccccc2[n+]1[O-]`, for which the inhibition is -1.98% (inactive).
The same measure for `O=C(CSc1nnnn1C1CCCC1)Nc1ccc2c(c1)OCCO2`: 0.834% (inactive).
The same measure for `CN1CCN(C(=O)c2ccc(-c3cc4nc(NCc5cccnc5)n(C)c(=O)c4s3)cc2)CC1`: -2.23% (inactive); for `COc1cccc(-c2cc(C(=O)N3CCN(c4ccccc4OC)CC3)no2)c1`: 56.8% (active); for `CCOc1ccc(C(=O)N(Cc2ccc(N(C)C)cc2)C2CCS(=O)(=O)C2)cc1` (stereo not drawn): 7.56% (inactive).
The same measure for `COc1ccc(CN(Cc2ccco2)S(=O)(=O)c2ccc(S(=O)(=O)N3CCCC3)cc2)cc1`: -7.47% (inactive).
Regarding `Cc1ccc(-c2cc(C(F)(F)F)n3ncc(C(=O)N4CCCCC4c4cccnc4)c3n2)cc1` (stereo not drawn), the inhibition was 19.8% (inactive).
The same measure for `COc1ccc(Sc2ccc(NC(=O)c3cccc(Cl)c3)cc2C#N)cc1`: 19.1% (inactive); for `CN(CC(=O)Nc1ccc(OC(F)F)cc1)S(=O)(=O)/C=C/c1ccccc1`: 1.52% (inactive); for `C=CC[C@H](CC(=O)N(CCO)Cc1ccccc1)C(=O)N[C@@H](COC(=O)[C@@H](CC=C)Cc1ccc(F)cc1)Cc1ccccc1`: 27% (inactive).
In the case of `Cc1ccc(N2CC(C(=O)Nc3ccc(S(=O)(=O)N4CCCC4)cc3)CC2=O)cc1C` (stereo not drawn) it was 45.4% (active); in that of `CCOc1ccc(S(=O)(=O)Nc2ccncc2)c(C)c1C`, -5.77% (inactive).
The same measure for `Cc1cccc(NC(=O)CN2CCN(C(=O)C3CCN(C(=O)/C=C/c4ccccc4)CC3)CC2)c1C`: 79.2% (active); for `Cc1cc(Cl)c2oc(C(=O)N(C)C(C)c3ccccn3)c(C)c2c1` (stereo not drawn): 4.48% (inactive); for `CCOC(=O)[C@]12CCCC=C1N(Cc1cccc3ccccc13)C(=O)[C@H](CC(=O)NCC13CC4CC(CC(C4)C1)C3)C2`: 16.6% (inactive).
`CCC1Nc2ncnc(N3CCN(c4ccccc4)CC3)c2N(Cc2ccc(Cl)cc2)C1=O` (stereo not drawn): the inhibition is 68.8% (active).
The same measure for `CC(=O)NCCc1ccc(S(=O)(=O)N(C)C2CCS(=O)(=O)C2)cc1` (stereo not drawn): -2.21% (inactive); for `COc1cccc(-c2ccc(SCC(=O)N3CCN(c4ccccc4)CC3)nn2)c1`: 11.8% (inactive); for `CCn1c(=S)sc2c(=O)n(CC(=O)Nc3ccc(OC)cc3)c(C)nc21`: 1.99% (inactive).
For `O=C(c1ccc(Cl)nc1)N1CCN(S(=O)(=O)c2ccc3c(c2)OCCO3)CC1`, the inhibition is 17.6% (inactive).
Regarding `O=C(O)C1CC=CCC1C(=O)NCCc1ccccc1` (stereo not drawn), the inhibition is -5.64% (inactive).
The same measure for `CCOC(=O)N1CCN(S(=O)(=O)c2ccc(Br)cc2)CC1`: 8.56% (inactive); for `O=C(NCCS(=O)(=O)N1CCN(c2ccc(F)cc2)CC1)c1ccc2c(c1)OCO2`: 5.18% (inactive); for `Cc1ccc(C(=O)N2CCCc3ccccc32)c(Cl)c1`: 10.8% (inactive).
The same measure for `CSc1ccc(Cl)c(C(=O)OCC(=O)N2CCNC2=O)c1`: 5.05% (inactive); for `O=C(NCCN1CCCC(O)C1)c1cc(COc2c(F)cccc2F)on1` (stereo not drawn): -9.61% (inactive); for `COc1ccc(-c2cc(NC=O)c3ncc(-c4cccc(C(=O)N(C)C)c4)n3c2)c(OC)c1`: 52% (active).
In the case of `CN1CCCN(S(=O)(=O)c2ccc3c(c2)OCCO3)CC1` it was -1.61% (inactive); in that of `O=C(/C=C/c1ccc(OCc2c(F)cccc2Cl)cc1)N1CCOCC1`, 7.94% (inactive); in that of `Cc1cc(Cl)c2oc(C(=O)N3CCC(O)(c4ccccc4)CC3)c(C)c2c1`, 73.4% (active).
`COc1ccc(Nc2cc(Sc3ccc(OC)cc3)ncn2)cc1`: the inhibition is 55.7% (active).
In the case of `CC1(C(=O)Nc2ccc3c(c2)OCCO3)CCN1C(=O)Cc1cc(F)ccc1F` (stereo not drawn), the inhibition is -9.9% (inactive).
In the case of `Cc1cccc(-c2nc3c(c(SCC(=O)N4CCOCC4)n2)CCCC3)c1` it was 4.2% (inactive); in that of `CC(=O)CCS(=O)(=O)c1ccc(C)c(C)c1`, -7.62% (inactive); in that of `O=C(NCc1ccccc1)C1CCCN(S(=O)(=O)c2cccs2)C1` (stereo not drawn), -3.94% (inactive).
In the case of `O=S1(=O)CC(N2CCN(CCO)CC2)CN1Cc1cn(Cc2cccc(Cl)c2)nn1` (stereo not drawn) it was -6.79% (inactive); in that of `Cc1[nH]c2c(C(=O)N3CCCC(CCC(=O)NCc4ccccc4F)C3)cccc2c1C` (stereo not drawn), 2.8% (inactive).
As for `CCOC(=O)c1cnc(SCc2nc(N)nc(Nc3ccc(OC)cc3)n2)nc1N`, the inhibition was -2.38% (inactive).
In the case of `Cc1ccc2c(C)c(C(=O)N3CCN(c4ccncc4)CC3)oc2c1C` it was 1.76% (inactive).
As for `CC(C)CCNC(=O)CCNS(=O)(=O)c1ccc(Cl)cc1`, the inhibition is -4.48% (inactive).
The same measure for `N/C(=N\OC(=O)CCc1ccccc1)c1ccc(Cl)cc1`: 12.5% (inactive); for `O=C(COc1ccccc1)Nc1ccc(N2CCN(C(=O)c3cccs3)CC2)cc1`: 3.87% (inactive); for `c1ccc(C[C@H]2CNCCN2CCC23CC4CC(CC(C4)C2)C3)cc1`: -9.28% (inactive).
Consider `CCCCNC(=S)N/N=C1\CCCCc2ccccc21`, for which the inhibition is 6.96% (inactive).
In the case of `CCC1CO/C(=C(\C(=C(Cl)Cl)N2CCOCC2)[N+](=O)[O-])N1` (stereo not drawn) it was -3.56% (inactive); in that of `O=C(NCCN1C(=O)S/C(=C\c2cccnc2)C1=O)c1ccc(S(=O)(=O)N2CCCC2)cc1`, -1.14% (inactive).
On to `NC(=O)C1(N2CCCCC2)CCN(C(=O)c2ccc(C#Cc3ccccc3)o2)CC1`, for which the inhibition is -2.84% (inactive).
The same measure for `N#Cc1ccc(C(c2nnnn2CCc2ccccc2)N2CCCCCC2)cc1` (stereo not drawn): 50.2% (active).
In the case of `Cc1ccc(NC(=O)C2CC(=O)N(c3ccc4c(c3)OCCO4)C2)cc1S(=O)(=O)N1CCCCCC1` (stereo not drawn), the inhibition is 14.6% (inactive).
As to `Cc1sc(NC(=O)C2C3CCC(O3)C2C(=O)O)c(C(=O)OC(C)C)c1-c1ccc(Cl)cc1` (stereo not drawn), the inhibition was 2.12% (inactive).
As to `CC(C)CC1(C)NC(=O)N(CC(=O)Nc2ccc3c(c2)OCCO3)C1=O` (stereo not drawn), the inhibition was 10.5% (inactive).
In the case of `Cc1nc(NC(=O)C2CCCCC2)sc1C` it was -5.16% (inactive); in that of `Cc1ccc(S(=O)(=O)NC2(C(F)(F)F)NC(=O)N(CCc3ccccc3)C2=O)cc1` (stereo not drawn), -2.6% (inactive).
The same measure for `COc1ccc2cc(C3=CC(=O)C[C@H](c4ccc5c(c4)OCO5)C3)ccc2c1`: 71.7% (active); for `COc1ccc(O)c(/C=N/N=C/c2cccc([N+](=O)[O-])c2)c1`: 1.28% (inactive).
The same measure for `O=C(CSCc1ccc([N+](=O)[O-])cc1)NCCSCc1ccccc1`: 3.17% (inactive).
